The campaign covered roughly 3,200 compounds. About 300 (9.4%) showed activity. The full list was thinned out, with actives kept by preference.
System: A673/TR/shEF
Experiment: cell viability (LOESS-normalised, relative to median of negative controls) (log2 ratio); higher = more viable cells (less compound effect), active = hit call of the paper (over 3 MAD below the median)
Settings: treatment time: 72 h
How it was run: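 Doxycycline, present or absent from 24 h before compounds, was used to induce EWS-FLI1 shRNA knockdown in A673/TR/shEF Ewing sarcoma cells at 1,500 per well in 384-well plates. Cells then received library compounds at two or more concentrations, or DMSO controls, for three days. Viability was measured by CellTiter-Glo luminescence on an Envision reader, and per-plate LOESS correction, division by the negative-control median and log2 transformation followed.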

[1] = 0.025 µM, library screen: screen1, EWS-FLI1 expression: high (no doxycycline)
[2] = 0.025 µM, library screen: screen1, EWS-FLI1 expression: low (doxycycline-induced shRNA knockdown)
[3] = 0.25 µM, library screen: screen1, EWS-FLI1 expression: high (no doxycycline)
[4] = 0.25 µM, library screen: screen1, EWS-FLI1 expression: low (doxycycline-induced shRNA knockdown)
[5] = 2.5 µM, library screen: screen1, EWS-FLI1 expression: high (no doxycycline)
[6] = 2.5 µM, library screen: screen1, EWS-FLI1 expression: low (doxycycline-induced shRNA knockdown)
[7] = 25 µM, library screen: screen1, EWS-FLI1 expression: high (no doxycycline)
[8] = 25 µM, library screen: screen1, EWS-FLI1 expression: low (doxycycline-induced shRNA knockdown)
[9] = 0.25 µM, library screen: screen2, EWS-FLI1 expression: high (no doxycycline)
[10] = 0.25 µM, library screen: screen2, EWS-FLI1 expression: low (doxycycline-induced shRNA knockdown)
[11] = 2.5 µM, library screen: screen2, EWS-FLI1 expression: high (no doxycycline)
[12] = 2.5 µM, library screen: screen2, EWS-FLI1 expression: low (doxycycline-induced shRNA knockdown)

Measured: cell viability (log2)

N#CC(C#N)=Cc1cc(O)c(O)c([N+](=O)[O-])c1
inactive: [1] 0.235 | [2] -0.0184 | [4] 0.00958 | [6] -0.0107 | [8] 0.176
active: [5] -0.167 | [7] -0.153
0.283: [3]

N#CC(C#N)=Cc1ccc([N+](=O)[O-])c(O)c1
active: [5] -0.131 | [6] -0.169 | [11] -0.559 | [12] -0.298 | [7] -0.408 | [8] -0.158
inactive: [2] 0.0132 | [4] -0.0619 | [9] 0.0683 | [10] 0.016
0.298: [1]
0.311: [3]

N#CC(C#N)=Cc1ccc(O)cc1
inactive: [1] 0.0481 | [2] 0.0237 | [3] 0.0596 | [4] 0.0262 | [5] 0.0426 | [6] 0.0755 | [7] 0.0734 | [8] 0.0191

N#CC(C#N)=Cc1ccc(O)c(O)c1
inactive: [1] 0.0488 | [2] -0.0484 | [3] 0.042 | [4] -0.0954 | [9] 0.172 | [10] 0.124 | [5] 0.0531 | [6] -0.000697 | [11] 0.143 | [12] 0.061 | [7] -0.0656 | [8] 0.016

N#CC(C#N)=Cc1cc(O)c(O)c(O)c1
inactive: [1] -0.0494 | [2] 0.0428 | [3] 0.0608 | [4] -0.0659 | [9] 0.269 | [10] 0.131 | [5] -0.0151 | [6] 0.0163 | [11] 0.19 | [12] 0.0774 | [7] 0.0348 | [8] 0.1

COc1cc(C=C(C#N)C#N)cc(O)c1O
inactive: [9] 0.15 | [10] 0.104 | [11] 0.12 | [12] 0.124

C[N+](C)(C)CCOC(=O)CBr
inactive: [9] 0.173 | [10] 0.097 | [11] 0.0892 | [12] 0.139

COc1ccc2c(c[n+](C)c3c4cc5c(cc4ccc23)OCO5)c1OC
inactive: [9] 0.273 | [10] 0.121 | [11] 0.106 | [12] 0.0124

CN1CC[C@@]23CCCC[C@@H]2[C@@H]1Cc1ccc(O)cc13
inactive: [9] 0.228 | [10] 0.105 | [11] 0.167 | [12] 0.081

C[C@]12CCC(=O)C=C1CCc1ccc(O)cc12
inactive: [3] 0.081 | [4] -0.029 | [5] 0.111 | [6] 0.113

CC(C)c1cc2c(c(O)c1O)[C@@]1(C(=O)O)CCCC(C)(C)[C@@H]1CC2
inactive: [3] 0.0242 | [4] 0.0347 | [5] 0.115 | [6] 0.191

CCC(C)C(=O)OC1CC2(C)C(c3ccoc3)OC(=O)CC23OC2(C)OC34C(OC(=O)C(C)C)C3(O)C(OC(=O)C5(C)OC5C)C5(C)CC3(O)C(C)(C5CC(=O)OC)C14O2 (stereo unspecified)
inactive: [3] 0.108 | [4] -0.0058 | [5] 0.0939 | [6] 0.12

C[C@H]1O[C@@H](O[C@H]2[C@@H](O)C[C@H](O[C@H]3[C@@H](O)C[C@H](O[C@H]4CC[C@@]5(C)[C@H](CC[C@@H]6[C@@H]5CC[C@]5(C)[C@@H](C7=CC(=O)OC7)[C@@H](O)C[C@]65O)C4)O[C@@H]3C)O[C@@H]2C)C[C@H](O)[C@@H]1O
active: [3] -0.13 | [4] -0.332 | [5] -1.73 | [6] -1.76

CC(=O)OC1CC(OC2C(O)CC(OC3C(O)CC(OC4CCC5(C)C(CCC6C5CC(O)C5(C)C(C7=CC(=O)OC7)CCC65O)C4)OC3C)OC2C)OC(C)C1OC1OC(CO)C(O)C(O)C1O (stereo unspecified)
inactive: [3] 0.0557 | [4] -0.286
active: [5] -2.91 | [6] -3.01

CC(=O)O[C@H]1C[C@@H]2CC[C@@H]3[C@H](CC[C@@]4(C)[C@H]3C[C@H]([N+]3(C)CCCCC3)[C@@H]4OC(C)=O)[C@@]2(C)C[C@@H]1[N+]1(C)CCCCC1
inactive: 0.103 µM, library screen: screen3, EWS-FLI1 expression: high (no doxycycline) 0.0285 | 0.103 µM, library screen: screen3, EWS-FLI1 expression: low (doxycycline-induced shRNA knockdown) 0.0357 | [9] 0.133 | [10] 0.105 | 0.308 µM, library screen: screen3, EWS-FLI1 expression: high (no doxycycline) 0.115 | 0.308 µM, library screen: screen3, EWS-FLI1 expression: low (doxycycline-induced shRNA knockdown) 0.051 | 0.926 µM, library screen: screen3, EWS-FLI1 expression: high (no doxycycline) 0.183 | 0.926 µM, library screen: screen3, EWS-FLI1 expression: low (doxycycline-induced shRNA knockdown) 0.0779 | [11] 0.145 | [12] 0.0752 | 2.8 µM, library screen: screen3, EWS-FLI1 expression: high (no doxycycline) 0.112 | 2.8 µM, library screen: screen3, EWS-FLI1 expression: low (doxycycline-induced shRNA knockdown) 0.0286 | 8.3 µM, library screen: screen3, EWS-FLI1 expression: high (no doxycycline) 0.106 | 8.3 µM, library screen: screen3, EWS-FLI1 expression: low (doxycycline-induced shRNA knockdown) 0.0203 | 25 µM, library screen: screen3, EWS-FLI1 expression: high (no doxycycline) 0.16 | 25 µM, library screen: screen3, EWS-FLI1 expression: low (doxycycline-induced shRNA knockdown) 0.0865

CO[C@H]1C[C@H](O[C@H]2CC[C@@]3(C)[C@H](CC[C@@H]4[C@@H]3CC[C@]3(C)[C@@H](C5=CC(=O)OC5)[C@@H](OC(C)=O)C[C@]43O)C2)O[C@@H](C)[C@@H]1O
active: [3] -0.578 | [4] -1.73 | [5] -3.54 | [6] -4.25

CC(=O)O[C@@H]1CC[C@@]2(C)[C@@H](CC[C@@H]3[C@@H]2CC[C@]2(C)C(=O)CC[C@@H]32)C1
inactive: [3] 0.0923 | [4] 0.0254 | [5] 0.0362 | [6] 0.0893

CC(=O)OC1CCC2(C)C(CCC3C2CCC2(C)C(C4=CC(=O)OC4)C(OC(C)=O)CC32O)C1 (stereo unspecified)
inactive: [3] -0.0585 | [4] -0.416
active: [5] -2.02 | [6] -2.26

C[C@]12CC[C@H](O)C[C@H]1CC[C@@H]1[C@@H]2CC[C@]2(C)[C@@H](C3=CC(=O)OC3)[C@@H](O)C[C@]12O
inactive: [3] 0.0825 | [4] 0.115 | [5] 0.137 | [6] 0.0999

NS(=O)(=O)c1ccc2c(c1)CNCC2
inactive: [9] 0.162 | [10] 0.085 | [11] 0.143 | [12] 0.0805

CC[S+]([O-])CCSP(=O)(OC)OC (stereo unspecified)
inactive: [3] 0.119 | [4] 0.0126 | [5] 0.119 | [6] 0.0247

NC(=O)c1cc([N+](=O)[O-])cc([N+](=O)[O-])c1
inactive: 0.025 µM, library screen: screen2, EWS-FLI1 expression: high (no doxycycline) 0.148 | 0.025 µM, library screen: screen2, EWS-FLI1 expression: low (doxycycline-induced shRNA knockdown) 0.069 | [3] 0.071 | [4] 0.00829 | [9] 0.134 | [10] 0.0542 | [5] 0.16 | [6] 0.158 | [11] 0.195 | [12] 0.121 | 25 µM, library screen: screen2, EWS-FLI1 expression: high (no doxycycline) 0.244 | 25 µM, library screen: screen2, EWS-FLI1 expression: low (doxycycline-induced shRNA knockdown) 0.114

C=C[C@H]1CN2CC[C@H]1C[C@@H]2[C@@H](OC(=O)OCC)c1ccnc2ccc(OC)cc12
inactive: [3] 0.12 | [4] 0.082 | [5] 0.173 | [6] 0.169

Brc1ccc(CN2CCNCC2)cc1
inactive: [3] 0.0414 | [4] 0.121 | [5] 0.0626 | [6] 0.0805

C[C@@H](N)[C@@H](O)c1ccccc1
inactive: [3] 0.199 | [4] 0.05 | [5] 0.0838 | [6] 0.0342

O=C(O)COc1ccc(Cl)cc1Cl
inactive: [3] 0.0733 | [4] 0.0542 | [5] 0.0257 | [6] 0.121

Oc1ccc2c3c1O[C@H]1c4oc5ccccc5c4C[C@@]4(O)C(C2)N(CC2CC2)CCC314 (stereo partly specified)
inactive: [9] 0.123 | [10] 0.122 | [11] 0.0412 | [12] 0.065

CC(C)(C)c1o[nH]c(=O)c1CC(N)C(=O)O (stereo unspecified)
inactive: [9] 0.0947 | [10] 0.0371 | [11] 0.104 | [12] 0.0294

CC[C@@H](C)C(=O)O[C@H]1[C@H](O)[C@H]2[C@@H](CN3C[C@@H](C)CC[C@H]3[C@@]2(C)O)[C@@H]2C[C@]34O[C@]5(O)[C@@H](OC(=O)[C@@](C)(O)[C@@H](C)O)CC[C@@]3(C)[C@@H]5[C@@H](OC(C)=O)[C@@H](OC(C)=O)[C@H]4[C@@]21O
inactive: [3] 0.0432 | [4] 0.0125 | [5] 0.068 | [6] 0.0811

CN1C2CC3CC1[C@H](O)C2O3 (stereo partly specified)
inactive: [3] 0.0139 | [4] -0.0209 | [5] 0.0278 | [6] 0.0758

NC(CF)(Cc1cnc[nH]1)C(=O)O (stereo unspecified)
inactive: [9] 0.186 | [10] 0.069 | [11] 0.162 | [12] 0.1

CC(=O)O[C@@H]1C[C@H]2C(C)(C)C(=O)C=C[C@]2(C)[C@H]2CC[C@]3(C)C(=CC(=O)O[C@H]3c3ccoc3)[C@@]21C
inactive: [3] 0.03 | [4] 0.143 | [5] 0.0618 | [6] 0.0922

C=C(C)C(=O)/C(=C\C(=O)O)OC
inactive: [3] 0.0761 | [4] 0.0593 | [5] 0.138 | [6] 0.0173

COP(=O)(OC)OC(Br)C(Cl)(Cl)Br (stereo unspecified)
inactive: [3] 0.05 | [4] -0.000859 | [5] 0.0787 | [6] 0.115

COc1cc(OC)c(OC)cc1C=O
inactive: [3] 0.0675 | [4] 0.0986 | [5] 0.037 | [6] 0.0609

CN[C@@H](C)[C@H](O)c1ccccc1
inactive: [3] 0.0728 | [4] 0.0797 | [9] 0.178 | [10] 0.073 | [5] 0.233 | [6] 0.0725 | [11] 0.0371 | [12] 0.00703

COc1ccc(C(=O)O)cc1OC
inactive: [3] 0.0171 | [4] 0.0588 | [5] 0.137 | [6] -0.0498

O=C(O)c1cc[c]([Hg][Cl])cc1
active: [11] -0.0791
inactive: [9] 0.203 | [10] 0.0774 | [12] 0.0559

NNCc1cccc(O)c1
inactive: [3] 0.103 | [4] 0.0544 | [9] 0.129 | [10] 0.00623 | [5] 0.142 | [6] 0.142 | [11] 0.151 | [12] 0.0221
